Assay results from PubChem BioAssay AID686979 (National Center for Advancing Translational Sciences (NCATS), 2013).
Out of some 420,000 compounds screened, about 50,000 (12%) were called active. Entries that show only a call come without a potency. Another 26% or so got no clear call; they are omitted. Calls follow the shape of the dose curve; as a rule, active = well fitted inhibition curve with a large enough effect; inconclusive = small, poorly fitted or top-dose-only effect; inactive = flat fitted curve, though single readings scatter. The sample as a whole holds a higher share of actives than the screen did.

assay: qHTS for Inhibitors of human tyrosyl-DNA phosphodiesterase 1 (TDP1): qHTS in cells in presence of CPT; settings: chicken DT40 Tdp1-/-;hTDP1 cells + 20 nM CPT, ATP luminescence, 48 h; series mostly up to 46.2 µM; also: nearly all actives have a fitted effect of over 55% in size
Outline: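 Cell growth measured by CellTiter-Glo luminescence after a minimum 48 h, 37 C compound exposure with 20 nM CPT in Tdp1-knockout DT40 cells stably expressing hTDP1, seeded 400/well; qHTS titration format.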
Potency is read from the fitted curve at half-maximal effect.

Question: For CC1CCCCC1NC(=O)COC(=O)Cc1ccc(Br)cc1 (centres undefined), which Potency is on record?
Answer: inactive

Question: With COc1cc(/C=N/NC(=O)c2cc(-c3ccccc3C)nc3ccccc23)cc(OC)c1O as the compound, how does the Potency read?
Answer: 5.8 µM (active)

Question: Which Potency does the source give for CCc1ccc(-n2nc(C)c3c(C)cc(=O)n(CC(=O)Nc4ccc(F)cc4C)c32)cc1 here?
Answer: inactive

Question: For COc1ccc(Br)cc1CNC(=O)c1cc(=O)[nH]c2ccc(S(=O)(=O)N3CCCC3)cc12, which Potency is on record?
Answer: inactive

Question: With CCCCN(C=O)c1c(CC)nc2c(OCCC3CCCCC3)cccn12 as the compound, how does the Potency read?
Answer: 16.4 µM (active)

Question: With O=C(CCSCc1cccc(F)c1)NCc1ccccc1 as the compound, how does the Potency read?
Answer: inactive

Question: For CC(C)CC[n+]1ccn(C2=C([O-])c3ccccc3C(=O)/C2=N\S(=O)(=O)c2ccccc2)c1, which Potency is on record?
Answer: 11.6 µM (active)

Question: Which Potency does the source give for CC(C)(C)N1C(=O)c2c(C(=O)OCc3ccccc3)[nH]c(-c3ccccc3)c2C1=O here?
Answer: inactive

Question: For CCCN(c1ccc(C)cc1)c1nc(=O)c2cccnc2s1, which Potency is on record?
Answer: inactive

Question: With Cc1cc(C)c2oc(C(=O)Nc3ccc(S(=O)(=O)Nc4nccc(C)n4)cc3)cc(=O)c2c1 as the compound, how does the Potency read?
Answer: inactive

Question: With O=C(CSc1nc2ccc([N+](=O)[O-])cc2[nH]1)c1ccc(Cl)cc1 as the compound, how does the Potency read?
Answer: inactive

Question: Which Potency does the source give for O=C(NCC1CCCO1)c1cc(-c2ccccc2)nc2ccccc12 (centres undefined) here?
Answer: inactive

Question: With COc1cc(OC)c(C2C=C(C(=O)O)Nc3ncnn32)cc1OC (centres undefined) as the compound, how does the Potency read?
Answer: inactive

Question: For O=C(Nc1ccc(-n2cccn2)cc1)C1CCN(Cc2ccsc2)CC1, which Potency is on record?
Answer: inactive

Question: For Cc1[nH]n(-c2ccc(Cl)cc2)c(=O)c1/C=N/n1c(C)nc2ccccc2c1=O, which Potency is on record?
Answer: 20.6 µM (active)

Question: With O=C(c1ccc(C(F)(F)F)cc1)N1CCC(c2nc(-c3ccc(S(=O)(=O)N4CCCC4)cc3)no2)CC1 as the compound, how does the Potency read?
Answer: 20.6 µM (active)

Question: With Cc1ccccc1N1CCN(C2CCCN(C(=O)c3ocnc3C)C2)CC1 (centres undefined) as the compound, how does the Potency read?
Answer: inactive

Question: For COc1ccccc1NC(=O)c1cc(Cl)nnc1Cl, which Potency is on record?
Answer: inactive

Question: For O=C(/C(=C/c1cccc(Cl)c1)c1nc2ccccc2[nH]1)c1ccccc1, which Potency is on record?
Answer: 16.4 µM (active)

Question: For Cc1cccc(NC(=O)CSc2nc3c(oc4ccccc43)c(=O)n2-c2ccc(F)cc2)c1, which Potency is on record?
Answer: inactive

Question: Which Potency does the source give for CCN(Cc1ccncc1)C(=S)Nc1ccccc1C here?
Answer: inactive

Question: With COc1ccc(OCC(=O)NNC(=O)c2cccc(C)c2)cc1 as the compound, how does the Potency read?
Answer: inactive

Question: With O=C(NCc1cccs1)C1CCN(S(=O)(=O)c2ccc(Cl)cc2)CC1 as the compound, how does the Potency read?
Answer: inactive

Question: With COC(=O)C1CCN(C(=O)NC2CC(=O)N(c3ccc4c(c3)OCCO4)C2)CC1 (centres undefined) as the compound, how does the Potency read?
Answer: inactive
